Assay results: PubChem BioAssay (NCI)
The panel holds about 83,000 compounds, 20% with a hit somewhere; the sample as a whole holds those more often.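 Single-dose data. Exposure time 48 hours. Values below 10 considered active.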 A number with no mark means an inactive call. Activity calls are given as the source filed them.

Each compound was assayed on TK-10 renal (assay: NCI-60 one-dose screen, 48 h (100 = growth as untreated, 0 = no growth, -100 = all killed)). Details: 10 µM unless noted.
In the case of `O=C(Nc1ccc2c(c1)C(=O)c1ccccc1-2)c1ccccc1`, the growth was 46.9%. Work on `COc1ccc(CNC(=O)c2c(C)n([O-])c3ccc(OC)cc3[n+]2=O)cc1` yielded a growth of 104%. In the case of `CC[N+](CCCCCCCCCC[N+](CC)(c1ccccn1)c1ccccn1)(c1ccccn1)c1ccccn1`, the growth was -3% (active). For `CCCCCCCSc1ncnc2[nH]ncc12`, the growth was 81.1%. With `CC(C)N(Cc1ccccc1)c1c(S)ssc1=S` the growth was 37.1%. `O=C(NCCNC(=O)Oc1cccc2ccccc12)Oc1cccc2ccccc12` showed a growth of 92.3%. `Cc1[nH]c(=O)[nH]c(=O)c1CCSSCCc1c(C)[nH]c(=O)[nH]c1=O` showed a growth of 101%. `CC(C)N(Cc1ccccc1)c1c(Cl)ssc1=O` was tested, and the growth was 124%. For `CSc1nc(-c2ccc(O)cc2O)c2c(=O)[nH]c(Nc3ccc(S(=O)(=O)Nc4nc(C)cc(C)n4)cc3)nc2n1`, the growth was 123%. Compound `c1ccc(COc2ccc(Nc3ncnc4c3cnn4-c3ccccc3)cc2)cc1` has a growth of 111%. `O=C1/C(=C/c2ccc(F)cc2)Cc2ccccc21` gave a growth of 96.7%. `CC[n+]1c(/C=C/c2ccc(N3CCCC3)cc2)cccc1/C=C/c1ccc(N2CCCC2)cc1` was tested, and the growth was -80.5% (active). Compound `ICCC(c1ccccc1)(c1ccccc1)c1ccccc1` has a growth of 73.5%. `O=c1[nH]c(SCc2ccccc2)nc2nc(Nc3ccc(NC(=S)Nc4ccccc4)cc3)nc(-c3ccc(O)cc3O)c12` showed a growth of 133%. `Cc1cc(Cl)ccc1Nc1nc(C(F)(F)F)ccc1C(=O)N/N=C/c1ccc(Cl)cc1` was tested, and the growth was 9.18% (active). For `Cc1sc2nc3c4ccccc4c(NCCCN(C)C)nn3c(=O)c2c1C`, the growth was 78%. With `Cc1csc(C#Cc2cncc(O)c2)n1` the growth was 121%. In the case of `COCCOCCOCCOCCOc1ccc2c(c1)C(=O)c1nc3ncccc3c(=O)n1-2`, the growth was -77.4% (active). `N#CC1c2ccccc2C=CN1C(=O)N(c1ccccc1)c1ccccc1` (configuration not stated) was tested, and the growth was 32.1%. Work on `Nc1ccc2c(c1)C(=O)c1cc(Cl)c(Cl)cc1-2` yielded a growth of 113%. `COc1ccc2c(c1)C(=Nc1cc(OC)c(OC)c(OC)c1)C(=O)N2` showed a growth of 136%. `CN(C)CCCN=c1cc2c(=O)n(CCCN(C)C)c(=O)c3c(NCCCN(C)C)cc4c(O)n(CCCN(C)C)c(=O)c1c4c3-2` was tested, and the growth was 7.45% (active). Work on `COc1ccc(-c2cnc(SCC(=O)Nc3ccc(-c4nc5ccccc5s4)cc3)n2-c2ccc(OC)cc2)cc1` yielded a growth of 108%. `O=c1[nH]cc(Nc2cc(Cl)c3nonc3c2[N+](=O)[O-])c(=O)[nH]1` showed a growth of 125%. In the case of `CCOC(=O)Nc1cc(-c2ccc(C)c(NS(C)(=O)=O)c2)nn2c(C)nnc12`, the growth was -3.12% (active). `COc1ccc2ncccc2c1Cc1c(OC)ccc2ncccc12` showed a growth of 89.2%. For `c1ccc(-c2n(Cc3ccc4ccccc4c3)cc[n+]2Cc2ccc3ccccc3c2)cc1`, the growth was -69.8% (active). `Nc1nc(Nc2ccccc2SSc2ccccc2Nc2nc(N)nc(-c3cccc(Cl)c3)n2)nc(-c2cccc(Cl)c2)n1` was tested, and the growth was 154%. `CC1CN(CC(O)c2ccc(Br)cc2)CCO1` (configuration not stated) was tested, and the growth was 110%. In the case of `CC[C@@H](C)/C=C(C)/C=C/C(=O)c1c(O)c(-c2ccc(O)cc2)cn(OC2CC(=O)CCC(C)OC(=O)CC2O)c1=O` (some centres not stated), the growth was 43.1%. For `CCCCc1n(Cc2ccc3ccccc3c2)cc[n+]1Cc1ccc2ccccc2c1`, the growth was -10.4% (active). With `CCCCCCCCN(CCO)CCCCCCCC` the growth was 109%.

What follows are compounds tested on ACHN renal in the same assay as above. Details: 10 µM unless noted.
`COc1cc(-c2nnc(-c3nc(-c4cc(OC)c(OC)c(OC)c4)n4ccccc34)o2)ccc1N` showed a growth of 62.2%. Work on `O=C(Nc1ccc2c(c1)C(=O)c1ccccc1-2)c1ccccc1` yielded a growth of 63.8%. With `COc1ccc(CNC(=O)c2c(C)n([O-])c3ccc(OC)cc3[n+]2=O)cc1` the growth was 111%. In the case of `N#CC(C#N)C(C#N)C#N`, the growth was 107%. `CC[N+](CCCCCCCCCC[N+](CC)(c1ccccn1)c1ccccn1)(c1ccccn1)c1ccccn1` was tested, and the growth was 20.9%. Work on `CCCCCCCSc1ncnc2[nH]ncc12` yielded a growth of 88.7%. With `CC(C)N(Cc1ccccc1)c1c(S)ssc1=S` the growth was 5.95% (active). Compound `O=C(NCCNC(=O)Oc1cccc2ccccc12)Oc1cccc2ccccc12` has a growth of 85.3%. Compound `Cc1[nH]c(=O)[nH]c(=O)c1CCSSCCc1c(C)[nH]c(=O)[nH]c1=O` has a growth of 104%. For `CC(C)N(Cc1ccccc1)c1c(Cl)ssc1=O`, the growth was 102%. With `COc1cnc2c(c1)C(=O)c1c-2n(CCCN2CCCC2)c(=O)c2cc(F)ccc12` the growth was -67.7% (active). Work on `CSc1nc(-c2ccc(O)cc2O)c2c(=O)[nH]c(Nc3ccc(S(=O)(=O)Nc4nc(C)cc(C)n4)cc3)nc2n1` yielded a growth of 93.3%. In the case of `c1ccc(COc2ccc(Nc3ncnc4c3cnn4-c3ccccc3)cc2)cc1`, the growth was 104%. With `O=C1/C(=C/c2ccc(F)cc2)Cc2ccccc21` the growth was 98.2%. For `CC[n+]1c(/C=C/c2ccc(N3CCCC3)cc2)cccc1/C=C/c1ccc(N2CCCC2)cc1`, the growth was -96.3% (active). `ICCC(c1ccccc1)(c1ccccc1)c1ccccc1` was tested, and the growth was 68.9%. `O=C(CSc1nnc(-c2cc(-c3ccccc3)nc3ccccc23)o1)c1ccc(Br)cc1` was tested, and the growth was 107%. Compound `O=c1[nH]c(SCc2ccccc2)nc2nc(Nc3ccc(NC(=S)Nc4ccccc4)cc3)nc(-c3ccc(O)cc3O)c12` has a growth of 89.5%. `Cc1cc(Cl)ccc1Nc1nc(C(F)(F)F)ccc1C(=O)N/N=C/c1ccc(Cl)cc1` was tested, and the growth was -1.46% (active). `Cc1sc2nc3c4ccccc4c(NCCCN(C)C)nn3c(=O)c2c1C` was tested, and the growth was 53.5%. In the case of `C[C@H](C(=O)N[C@@H](Cc1ccc(-c2ccccc2)cc1)C(=O)NC1CC(C)(C)NC(C)(C)C1)c1ccc(-c2ccccc2)c(F)c1`, the growth was -86.9% (active). For `Cc1csc(C#Cc2cncc(O)c2)n1`, the growth was 117%. For `CN[C@@H]1C(OC2[C@H](O[C@H]3[C@H](O)[C@@H](O)[C@H](N=C(N)N)[C@@H](O)[C@@H]3N=C(N)N)OC(C)[C@]2(O)CO)OC(CO)C(O)C1O` (some centres not stated), the growth was 114%. With `COCCOCCOCCOCCOc1ccc2c(c1)C(=O)c1nc3ncccc3c(=O)n1-2` the growth was -19.5% (active). In the case of `N#CC1c2ccccc2C=CN1C(=O)N(c1ccccc1)c1ccccc1` (configuration not stated), the growth was 12.3%. `Nc1ccc2c(c1)C(=O)c1cc(Cl)c(Cl)cc1-2` showed a growth of 92.1%. `COc1ccc2c(c1)C(=Nc1cc(OC)c(OC)c(OC)c1)C(=O)N2` was tested, and the growth was 88.5%. With `CN(C)CCCN=c1cc2c(=O)n(CCCN(C)C)c(=O)c3c(NCCCN(C)C)cc4c(O)n(CCCN(C)C)c(=O)c1c4c3-2` the growth was -41.6% (active). `COc1ccc(-c2cnc(SCC(=O)Nc3ccc(-c4nc5ccccc5s4)cc3)n2-c2ccc(OC)cc2)cc1` gave a growth of 111%. `O=c1[nH]cc(Nc2cc(Cl)c3nonc3c2[N+](=O)[O-])c(=O)[nH]1` gave a growth of 92.9%. `CCOC(=O)Nc1cc(-c2ccc(C)c(NS(C)(=O)=O)c2)nn2c(C)nnc12` was tested, and the growth was 8.87% (active). `NS(=O)(=O)c1cc2c(cc1Cl)NC=NS2(=O)=O` was tested, and the growth was 98.9%. Compound `COc1ccc2ncccc2c1Cc1c(OC)ccc2ncccc12` has a growth of 86.1%. In the case of `c1ccc(-c2n(Cc3ccc4ccccc4c3)cc[n+]2Cc2ccc3ccccc3c2)cc1`, the growth was 13.3%. With `Nc1nc(Nc2ccccc2SSc2ccccc2Nc2nc(N)nc(-c3cccc(Cl)c3)n2)nc(-c2cccc(Cl)c2)n1` the growth was 88.8%. `CC1CN(CC(O)c2ccc(Br)cc2)CCO1` (configuration not stated) showed a growth of 106%. With `CC[C@@H](C)/C=C(C)/C=C/C(=O)c1c(O)c(-c2ccc(O)cc2)cn(OC2CC(=O)CCC(C)OC(=O)CC2O)c1=O` (some centres not stated) the growth was 0.984% (active). For `CCCCc1n(Cc2ccc3ccccc3c2)cc[n+]1Cc1ccc2ccccc2c1`, the growth was 30%. `COc1cc(/C=C2\SC(N3CCCCC3)=NC2=O)ccc1OCCCCCCOc1ccc(/C=C2\SC(N3CCCCC3)=NC2=O)cc1OC` gave a growth of 23.1%. `CCCCCCCCN(CCO)CCCCCCCC` showed a growth of 96.6%.
